Source: the supplement of paper PMC11732987, “Enantioselective OTUD7B fragment discovery through chemoproteomics screening and high-throughput optimisation” (Communications Chemistry, 2025)
A number with no mark means an inactive call.

Legend:
Test in all cases: log2 ratio of Biotin-Ahx-Ub-VS probe labelling (fragment/DMSO); higher = less target engagement (more negative = stronger competition), active = hit call of the paper (q ≤ 0.05, log2 ratio ≤ -1)
Conditions in all cases: compound concentration: 200 uM; treatment time: 3 h
OTUD6B = biological target: T1, OTUD6B (UniProt Q8N6M0)
T1 sequence (whole entry): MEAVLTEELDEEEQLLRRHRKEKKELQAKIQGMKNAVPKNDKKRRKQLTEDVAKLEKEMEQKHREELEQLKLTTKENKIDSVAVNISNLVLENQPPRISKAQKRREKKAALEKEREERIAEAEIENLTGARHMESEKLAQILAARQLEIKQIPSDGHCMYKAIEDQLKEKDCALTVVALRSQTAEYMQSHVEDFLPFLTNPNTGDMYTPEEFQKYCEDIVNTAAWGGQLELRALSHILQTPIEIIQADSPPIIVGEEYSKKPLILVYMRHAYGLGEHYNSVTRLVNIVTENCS
How it was run: (§1)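 Fragment (200 µM) or vehicle was incubated for 3 h with triplicate HEK293T lysate samples of 495 µg, which were then treated with Biotin-Ahx-Ub-VS at 0.5 µM final for 1 h. Labelled DUBs were enriched on NeutrAvidin, digested with LysC and trypsin, and analysed by diaPASEF LC-MS/MS. Values are average log2 fragment/vehicle ratios from an unpaired t-test on global-median-normalised Spectronaut label-free quantities, using proteins with ≥2 unique peptides.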

OTUD7B = biological target: T2, OTUD7B (UniProt Q6GQQ9)
T2 sequence (whole entry): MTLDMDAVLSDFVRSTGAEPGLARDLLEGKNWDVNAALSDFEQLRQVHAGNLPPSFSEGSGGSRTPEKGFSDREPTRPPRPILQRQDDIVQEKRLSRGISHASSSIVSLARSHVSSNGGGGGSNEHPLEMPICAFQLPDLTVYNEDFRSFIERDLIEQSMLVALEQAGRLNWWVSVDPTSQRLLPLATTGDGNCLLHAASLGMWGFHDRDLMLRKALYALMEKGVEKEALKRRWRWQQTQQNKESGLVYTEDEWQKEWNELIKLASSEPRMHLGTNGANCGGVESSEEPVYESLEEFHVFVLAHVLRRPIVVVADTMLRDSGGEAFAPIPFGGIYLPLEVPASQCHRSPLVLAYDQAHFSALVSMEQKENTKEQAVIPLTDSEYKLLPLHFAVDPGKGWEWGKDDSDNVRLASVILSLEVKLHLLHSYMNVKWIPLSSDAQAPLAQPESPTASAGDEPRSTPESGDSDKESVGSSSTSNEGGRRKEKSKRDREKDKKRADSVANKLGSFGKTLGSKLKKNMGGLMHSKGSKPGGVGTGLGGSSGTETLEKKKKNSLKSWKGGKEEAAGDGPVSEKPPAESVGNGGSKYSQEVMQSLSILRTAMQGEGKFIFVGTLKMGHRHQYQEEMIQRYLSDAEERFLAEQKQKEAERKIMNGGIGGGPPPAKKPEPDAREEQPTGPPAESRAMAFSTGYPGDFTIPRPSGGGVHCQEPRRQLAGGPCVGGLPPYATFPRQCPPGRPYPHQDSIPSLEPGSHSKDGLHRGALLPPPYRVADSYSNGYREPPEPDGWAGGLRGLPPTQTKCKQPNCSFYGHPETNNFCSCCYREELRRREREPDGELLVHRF
How it was run: as §1

PRPF8 = PRPF8 (UniProt Q6P2Q9)
How it was run: as §1

PSMD7 = biological target: T3, PSMD7 (UniProt P51665)
T3 sequence (whole entry): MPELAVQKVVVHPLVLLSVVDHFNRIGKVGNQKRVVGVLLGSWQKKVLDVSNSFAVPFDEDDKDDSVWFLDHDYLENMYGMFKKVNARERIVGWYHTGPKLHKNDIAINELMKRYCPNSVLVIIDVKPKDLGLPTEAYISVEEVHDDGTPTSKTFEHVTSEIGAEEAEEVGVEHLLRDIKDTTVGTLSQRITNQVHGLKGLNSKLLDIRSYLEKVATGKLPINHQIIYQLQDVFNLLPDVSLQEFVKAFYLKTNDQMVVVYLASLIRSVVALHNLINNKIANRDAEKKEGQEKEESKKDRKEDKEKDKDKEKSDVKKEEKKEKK
How it was run: as §1

UCHL1 = UCHL1 (UniProt P09936)
How it was run: as §1

UCHL3 = biological target: T4, UCHL3 (UniProt P15374)
T4 sequence (whole entry): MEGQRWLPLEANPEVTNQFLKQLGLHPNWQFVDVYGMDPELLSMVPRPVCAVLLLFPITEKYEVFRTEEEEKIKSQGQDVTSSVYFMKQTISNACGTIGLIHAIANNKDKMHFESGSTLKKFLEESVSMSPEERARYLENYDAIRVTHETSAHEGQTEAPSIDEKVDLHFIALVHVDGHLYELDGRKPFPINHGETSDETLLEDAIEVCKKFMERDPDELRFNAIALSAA
How it was run: as §1

UCHL5 = biological target: T5, UCHL5 (UniProt Q9Y5K5)
T5 sequence (whole entry): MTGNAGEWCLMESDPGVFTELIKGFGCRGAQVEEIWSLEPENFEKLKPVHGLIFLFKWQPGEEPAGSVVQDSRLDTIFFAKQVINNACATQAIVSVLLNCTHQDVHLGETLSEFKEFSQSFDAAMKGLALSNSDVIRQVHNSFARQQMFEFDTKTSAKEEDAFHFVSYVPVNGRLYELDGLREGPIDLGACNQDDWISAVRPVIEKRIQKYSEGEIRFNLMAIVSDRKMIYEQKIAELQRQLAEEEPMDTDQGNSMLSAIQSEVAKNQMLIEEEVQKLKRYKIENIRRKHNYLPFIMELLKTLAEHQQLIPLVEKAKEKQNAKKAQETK
How it was run: as §1

USP10 = USP10 (UniProt Q14694)
How it was run: as §1

USP15 = biological target: T6, USP15 (UniProt Q9Y4E8)
T6 sequence (whole entry): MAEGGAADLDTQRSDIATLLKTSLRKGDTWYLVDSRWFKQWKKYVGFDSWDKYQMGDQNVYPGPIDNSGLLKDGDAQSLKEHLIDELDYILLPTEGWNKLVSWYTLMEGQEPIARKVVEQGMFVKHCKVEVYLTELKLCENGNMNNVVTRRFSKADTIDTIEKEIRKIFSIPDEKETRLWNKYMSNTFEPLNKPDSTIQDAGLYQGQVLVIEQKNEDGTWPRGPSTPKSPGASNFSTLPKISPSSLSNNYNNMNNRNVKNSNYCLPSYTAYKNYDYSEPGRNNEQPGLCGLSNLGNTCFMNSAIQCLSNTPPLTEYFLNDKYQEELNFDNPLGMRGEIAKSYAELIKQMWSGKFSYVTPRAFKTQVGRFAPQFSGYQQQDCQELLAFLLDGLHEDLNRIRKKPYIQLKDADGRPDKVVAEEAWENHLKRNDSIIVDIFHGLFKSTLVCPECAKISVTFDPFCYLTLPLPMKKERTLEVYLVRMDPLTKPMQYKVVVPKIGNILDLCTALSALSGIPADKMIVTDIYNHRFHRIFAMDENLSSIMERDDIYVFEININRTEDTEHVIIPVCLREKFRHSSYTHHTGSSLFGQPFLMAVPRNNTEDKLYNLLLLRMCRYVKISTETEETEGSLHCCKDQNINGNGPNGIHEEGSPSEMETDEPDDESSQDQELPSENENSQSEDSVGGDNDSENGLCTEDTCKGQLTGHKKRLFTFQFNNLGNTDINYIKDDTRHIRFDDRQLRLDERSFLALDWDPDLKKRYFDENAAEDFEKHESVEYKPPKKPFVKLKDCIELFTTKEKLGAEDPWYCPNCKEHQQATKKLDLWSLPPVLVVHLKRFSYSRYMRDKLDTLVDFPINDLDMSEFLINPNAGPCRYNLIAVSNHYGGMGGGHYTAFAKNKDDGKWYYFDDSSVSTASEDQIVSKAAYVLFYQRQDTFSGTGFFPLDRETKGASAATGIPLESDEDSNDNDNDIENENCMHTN
How it was run: as §1

USP16 = USP16 (UniProt Q9Y5T5)
How it was run: as §1

Chain of USP10 (Q14694 whole entry): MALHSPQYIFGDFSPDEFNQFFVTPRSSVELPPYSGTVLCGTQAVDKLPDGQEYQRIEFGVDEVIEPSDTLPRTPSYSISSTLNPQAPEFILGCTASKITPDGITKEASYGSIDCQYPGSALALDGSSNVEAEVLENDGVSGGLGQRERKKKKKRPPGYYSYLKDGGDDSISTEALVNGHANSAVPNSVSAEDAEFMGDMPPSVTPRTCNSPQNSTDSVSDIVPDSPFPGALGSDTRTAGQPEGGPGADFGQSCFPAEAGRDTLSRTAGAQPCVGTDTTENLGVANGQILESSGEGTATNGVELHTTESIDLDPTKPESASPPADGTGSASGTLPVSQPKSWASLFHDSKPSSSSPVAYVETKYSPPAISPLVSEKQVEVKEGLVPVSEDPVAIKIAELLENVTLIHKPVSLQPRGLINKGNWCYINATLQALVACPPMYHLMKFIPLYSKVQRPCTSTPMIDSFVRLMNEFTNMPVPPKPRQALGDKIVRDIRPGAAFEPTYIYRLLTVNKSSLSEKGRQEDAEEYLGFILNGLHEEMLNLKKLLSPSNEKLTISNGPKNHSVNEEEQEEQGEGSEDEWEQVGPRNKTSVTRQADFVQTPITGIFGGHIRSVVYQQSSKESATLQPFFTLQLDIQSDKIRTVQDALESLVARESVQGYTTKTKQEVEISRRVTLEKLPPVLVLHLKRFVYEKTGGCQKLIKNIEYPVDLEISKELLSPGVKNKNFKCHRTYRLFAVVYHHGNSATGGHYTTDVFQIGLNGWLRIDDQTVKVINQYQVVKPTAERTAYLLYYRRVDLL
Chain of UCHL1 (P09936 whole entry, looked up): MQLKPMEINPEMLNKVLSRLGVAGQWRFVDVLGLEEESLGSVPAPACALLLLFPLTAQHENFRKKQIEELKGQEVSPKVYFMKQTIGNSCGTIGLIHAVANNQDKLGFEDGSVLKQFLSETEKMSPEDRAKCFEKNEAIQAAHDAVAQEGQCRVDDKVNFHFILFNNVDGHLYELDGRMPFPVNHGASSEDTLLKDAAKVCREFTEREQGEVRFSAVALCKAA
Chain of USP16 (Q9Y5T5 whole entry, looked up): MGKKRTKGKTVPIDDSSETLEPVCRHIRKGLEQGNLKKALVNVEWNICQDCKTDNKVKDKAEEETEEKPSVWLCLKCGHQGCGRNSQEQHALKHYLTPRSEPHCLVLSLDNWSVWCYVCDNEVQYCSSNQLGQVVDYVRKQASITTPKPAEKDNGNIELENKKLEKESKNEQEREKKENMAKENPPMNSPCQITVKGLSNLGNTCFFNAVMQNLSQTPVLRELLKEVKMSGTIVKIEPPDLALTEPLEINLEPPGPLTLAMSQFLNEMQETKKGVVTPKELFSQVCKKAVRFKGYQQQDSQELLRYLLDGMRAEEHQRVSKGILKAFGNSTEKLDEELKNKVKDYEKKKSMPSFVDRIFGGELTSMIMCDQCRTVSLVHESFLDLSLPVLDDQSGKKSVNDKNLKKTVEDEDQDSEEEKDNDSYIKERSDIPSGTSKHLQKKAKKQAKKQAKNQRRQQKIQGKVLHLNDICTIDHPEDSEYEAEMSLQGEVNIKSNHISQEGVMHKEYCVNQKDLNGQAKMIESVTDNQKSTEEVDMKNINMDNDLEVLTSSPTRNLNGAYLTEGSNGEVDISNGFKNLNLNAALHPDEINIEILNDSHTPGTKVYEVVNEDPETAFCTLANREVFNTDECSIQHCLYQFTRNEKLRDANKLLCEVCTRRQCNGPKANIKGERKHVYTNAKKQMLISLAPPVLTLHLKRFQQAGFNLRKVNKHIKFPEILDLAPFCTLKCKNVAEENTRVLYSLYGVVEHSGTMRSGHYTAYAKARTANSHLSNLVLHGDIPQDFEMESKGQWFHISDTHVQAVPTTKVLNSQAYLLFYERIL

CS(=O)(=O)c1ccc(CNC(=O)CCl)cc1
log2 ratio of Biotin-Ahx-Ub-VS probe labelling (OTUD6B): -0.168 | log2 ratio of Biotin-Ahx-Ub-VS probe labelling (OTUD7B): -0.575 | log2 ratio of Biotin-Ahx-Ub-VS probe labelling (PRPF8): -0.126 | log2 ratio of Biotin-Ahx-Ub-VS probe labelling (PSMD7): -0.155 | log2 ratio of Biotin-Ahx-Ub-VS probe labelling (UCHL1): -1.33 (active) | log2 ratio of Biotin-Ahx-Ub-VS probe labelling (UCHL3): 0.301 | log2 ratio of Biotin-Ahx-Ub-VS probe labelling (UCHL5): -0.165 | log2 ratio of Biotin-Ahx-Ub-VS probe labelling (USP10): -0.141 | log2 ratio of Biotin-Ahx-Ub-VS probe labelling (USP15): -0.268 | log2 ratio of Biotin-Ahx-Ub-VS probe labelling (USP16): -0.251
